From PubChem
HT1080NT lethal – kills 2HG-producing HT-1080-NT fibrosarcoma cells. hit rate 1.6% among 360,000. HT-1080-NT fibrosarcoma viability, CellTiter-Glo ATP luminescence, 48 h. Potency, µM (series often up to 46.1 µM), for inactives: top-dose activity, negative = less viability, hits mostly cytotoxic;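 further: NT is the 2HG producing partner of a matched IDH1 knockdown line; potency means the concentration at half of the fitted maximal effect; 0% = DMSO-treated cells and -100% = media-only wells without cells; nearly all actives have a fitted effect of over 55% in size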
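HT-1080-NT fibrosarcoma cells (2HG-overproducing), 750 cells/well in RPMI with 5% FBS, dosed after 2 h and incubated 48 h at 37C. CellTiter-Glo luminescence normalized to DMSO and no-cell wells; concentration-response curves fitted and classed.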
HT1080 IDH1KD tx – toxicity to HT-1080 IDH1 knockdown cells (counter line); HT-1080 IDH1 knockdown viability, ATP luminescence, 48 h; hit rate 2% among 360,000; AID 686971; Potency, µM (doses to about 46.1 µM), without a hit: top-dose activity, negative = toxicity, actives largely listed as cytotoxic;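 further: potency means the concentration at half of the fitted maximal effect; 0% = DMSO wells and -100% = cell-free medium wells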
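Knockdown cells (IDH1KD HT-1080) received compounds 2 h after plating at 750 cells/well and were kept 48 h at 37 °C in 5% FBS RPMI. A CellTiter-Glo luminescence read gave % activity for curve fitting.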
TDP1 cell CPT – growth inhibition of DT40 Tdp1-/-;hTDP1 cells with camptothecin (screen for TDP1 inhibitors); chicken DT40 Tdp1-/-;hTDP1 cells + 20 nM CPT, ATP luminescence, 48 h; Potency, µM (doses to about 46.2 µM), for the others: at the top dose activity change, negative = growth inhibition, usual class: inhibitors; hit rate 12% among 420,000; AID 686979; further: potency means the concentration at half of the fitted maximal effect; nearly all actives have a fitted effect of over 55% in size
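Chicken DT40 Tdp1-/- cells complemented with human TDP1, 400 cells/well, exposed to compounds plus 20 nM camptothecin for at least 48 h at 37 C; viability read as ATP content by CellTiter-Glo luminescence.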
DT40 TDP1 no CPT – qHTS for Inhibitors of human tyrosyl-DNA phosphodiesterase 1 (TDP1): qHTS in cells in absence of CPT | DT40 Tdp1-/- hTDP1 cells, no CPT, ATP luminescence, 48 h | Potency, µM (doses to about 46.2 µM), for the others: at the top dose activity change, negative = growth inhibition, usual class: inhibitors | hit rate 15% among 420,000; further: potency means the concentration at half of the fitted maximal effect; nearly all actives have a fitted effect of over 55% in size
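Compound effects on proliferation are scored in DT40 Tdp1-/-;hTDP1 cells in the absence of CPT. ATP levels (CellTiter-Glo luminescence) are recorded after a ≥48 hr, 37 °C incubation.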
IL-1B inflam inh – inhibitors of inflammasome signaling (IL-1 beta secretion). THP-1 LPS/ATP IL-1B secretion, AlphaLISA, 16 h; hits give low values. activity change, % at 57.5 µM. hit rate 4.7% among 360,000; in the data active means activity change below about -50%; inconclusive means mostly about -30% to -49%
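Secreted IL-1B measured by AlphaLISA bead assay after 16 h compound exposure of THP-1 cells; compounds (final up to 57.5 uM) added 1 h before LPS (250 ng/mL) and ATP (1.25 mM) stimulation; lower signal means less secretion.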
Numbers without * were called inactive; [ ] = remark or other dose. A selection: hits, their analogues and other compounds. The true share with any hit is near 19%. Unless noted, the call rests on the fitted dose curve; in most records, active means well fitted curve in the direction sought with a large enough effect; inconclusive means small, poorly fitted or top-dose-only effect, or another doubt; inactive means no such curve, though single readings can be large; an effect the other way counts as inactive or inconclusive. Unless noted, on the % scale 0 is the no-effect control and ±100 the full control effect.

Results for Cc1ccccc1-c1cc2nc(Oc3cccc(F)c3)n(C)c(=O)c2s1 ?
HT1080NT lethal: 15%; HT1080 IDH1KD tx: -1%; TDP1 cell CPT: inconclusive; DT40 TDP1 no CPT: inconclusive; IL-1B inflam inh: -9

How did Cc1ccc(OCC(=O)NCCCNC(=O)c2ccccn2)cc1C do in these assays?
HT1080NT lethal: 8%; HT1080 IDH1KD tx: 7%; TDP1 cell CPT: 1%; DT40 TDP1 no CPT: -1%; IL-1B inflam inh: 19

What do the screens show for `CC(C)n1c(SCC(=O)NC2CCCCC2)nnc1-c1ccco1`?
HT1080NT lethal: 17%; HT1080 IDH1KD tx: 19%; TDP1 cell CPT: -16%; DT40 TDP1 no CPT: -4%; IL-1B inflam inh: 11

How did COC(=O)C1=C(C)N(Cc2ccccc2)C(=NCc2ccc(OC)cc2)N[C@H]1c1cccc(F)c1 do in these assays?
HT1080NT lethal: -20%; HT1080 IDH1KD tx: -17%; TDP1 cell CPT: 15µM*; DT40 TDP1 no CPT: 16µM*; IL-1B inflam inh: inconclusive

What do the screens show for `CC1CN(S(=O)(=O)c2cccc(C(=O)N(CCc3ccccc3)Cc3ccccc3)c2)CC(C)O1` (stereo not drawn)?
HT1080NT lethal: -8%; HT1080 IDH1KD tx: -26%; TDP1 cell CPT: 7.3µM*; DT40 TDP1 no CPT: 5.8µM*; IL-1B inflam inh: -23

How did CCn1c(C)c(C(C)=O)c(N2CCN(C(c3ccccc3)c3ccccc3)CC2)nc1=S do in these assays?
HT1080NT lethal: inconclusive; HT1080 IDH1KD tx: inconclusive; TDP1 cell CPT: 9.2µM*; DT40 TDP1 no CPT: 6.5µM*; IL-1B inflam inh: -185*

Results for CCC(CC)C(=O)N(C)c1c(C)nc2c(OCc3cc(Cl)cc(Cl)c3)cccn12 ?
HT1080NT lethal: inconclusive; HT1080 IDH1KD tx: inconclusive; TDP1 cell CPT: inconclusive; DT40 TDP1 no CPT: inconclusive; IL-1B inflam inh: 4

Results for Cn1c(=O)c2c(nc(SCCCO)n2Cc2ccccc2Cl)n(C)c1=O ?
HT1080NT lethal: -3%; HT1080 IDH1KD tx: -6%; TDP1 cell CPT: -4%; DT40 TDP1 no CPT: -21%; IL-1B inflam inh: -3

How did CCC(=O)N1c2ccc(S(=O)(=O)CCC(=O)NCc3cccs3)cc2CC1C (stereo not drawn) do in these assays?
HT1080NT lethal: -18%; HT1080 IDH1KD tx: inconclusive; TDP1 cell CPT: inconclusive; DT40 TDP1 no CPT: inconclusive; IL-1B inflam inh: 42

How did CCOc1ccc(Nc2nc3cc(S(=O)(=O)N(CC)CC)ccc3o2)cc1 do in these assays?
HT1080NT lethal: inconclusive; HT1080 IDH1KD tx: inconclusive; TDP1 cell CPT: 5.8µM*; DT40 TDP1 no CPT: 7.3µM*; IL-1B inflam inh: 43

How did COc1cccc(Cn2cnc3c(N)c(C)c(C)cc32)c1 do in these assays?
HT1080NT lethal: -4%; HT1080 IDH1KD tx: 4%; TDP1 cell CPT: -9%; DT40 TDP1 no CPT: -38%; IL-1B inflam inh: 5

How did CN(C)c1ccc(/C=N/NC(=O)c2cc(-c3ccc4c(c3)OCO4)n[nH]2)cc1 do in these assays?
HT1080NT lethal: 5.8µM*; HT1080 IDH1KD tx: inconclusive; TDP1 cell CPT: 18µM*; DT40 TDP1 no CPT: 21µM*; IL-1B inflam inh: 20

How did CCn1c(C)cc(C(=O)CN2C(=O)c3ccccc3S2(=O)=O)c1C do in these assays?
HT1080NT lethal: 8%; HT1080 IDH1KD tx: 0%; TDP1 cell CPT: 3%; DT40 TDP1 no CPT: -9%; IL-1B inflam inh: -8

What do the screens show for `COc1ccc(OC)c(CCNC(=O)c2ccc3c(c2)c(C)c(C)n3Cc2ccccc2)c1`?
TDP1 cell CPT: 16µM*; DT40 TDP1 no CPT: inconclusive

How did Cc1ccc(C(OCC(C)(C)C[N+](C)(C)C)c2ccccc2)cc1 (stereo not drawn) do in these assays?
HT1080NT lethal: 2%; HT1080 IDH1KD tx: 1%; TDP1 cell CPT: 5.8µM*; DT40 TDP1 no CPT: 5.2µM*; IL-1B inflam inh: -52*

What do the screens show for `Cc1cccc(Nc2nc(N)nc(CCl)n2)c1`?
HT1080NT lethal: 3.7µM*; HT1080 IDH1KD tx: inconclusive; TDP1 cell CPT: 13µM*; DT40 TDP1 no CPT: 21µM*; IL-1B inflam inh: -106*

What do the screens show for `CCC(CC)NCc1ccc2c(c1)c1ccccc1n2CC`?
HT1080NT lethal: -20%; HT1080 IDH1KD tx: -11%; TDP1 cell CPT: 18µM*; DT40 TDP1 no CPT: 26µM*; IL-1B inflam inh: -54*

What do the screens show for `CCCCC[C@H](O)/C=C/C1C(=O)C=C[C@H]1C/C=C\CCCC(=O)OC` (stereo partly drawn)?
HT1080NT lethal: inconclusive; HT1080 IDH1KD tx: inconclusive; TDP1 cell CPT: 5.8µM*; DT40 TDP1 no CPT: 7.3µM*; IL-1B inflam inh: -102*

What do the screens show for `COC(=O)/C(=C\Nc1ccc(Cl)cc1Cl)NC(=O)c1ccccc1`?
HT1080NT lethal: -6%; HT1080 IDH1KD tx: 0%; TDP1 cell CPT: -28%; DT40 TDP1 no CPT: inconclusive; IL-1B inflam inh: -13

What do the screens show for `CCCCC[C@@H](C)N1C[C@H](COCc2ccccc2)Oc2cc(N3CC[C@H](N(C)C)C3)ccc2S1(=O)=O`?
HT1080NT lethal: 21µM*; HT1080 IDH1KD tx: 15µM*; TDP1 cell CPT: inconclusive; DT40 TDP1 no CPT: 18µM*; IL-1B inflam inh: -82*

What do the screens show for `c1ccc2c(c1)Nc1nccnc1S2`?
HT1080NT lethal: 0%; HT1080 IDH1KD tx: 11%; TDP1 cell CPT: inconclusive; DT40 TDP1 no CPT: -25%; IL-1B inflam inh: 9

What do the screens show for `CCc1ccccc1Nc1ncnc2c1cnn2-c1ccc(Cl)cc1`?
TDP1 cell CPT: 16µM*; DT40 TDP1 no CPT: inconclusive

Results for COCCNCc1ccccc1 ?
HT1080NT lethal: 26%; HT1080 IDH1KD tx: -3%; TDP1 cell CPT: inconclusive; DT40 TDP1 no CPT: inconclusive; IL-1B inflam inh: 25

How did CCC(C)N(C(=O)Cn1cnc2c1c(=O)n(C)c(=O)n2C)C1CCS(=O)(=O)C1 (stereo not drawn) do in these assays?
HT1080NT lethal: -3%; HT1080 IDH1KD tx: -2%; TDP1 cell CPT: -3%; DT40 TDP1 no CPT: 7%; IL-1B inflam inh: 11

What do the screens show for `Cc1nnsc1C(=O)Nc1ccc(S(=O)(=O)N2CCC(C)CC2)cc1`?
HT1080NT lethal: -15%; HT1080 IDH1KD tx: -9%; TDP1 cell CPT: inconclusive; DT40 TDP1 no CPT: 10µM*; IL-1B inflam inh: -55*

How did Cc1ccc(C)c(NC(=O)CSc2nncn2C)c1 do in these assays?
HT1080NT lethal: -6%; HT1080 IDH1KD tx: -1%; TDP1 cell CPT: -2%; DT40 TDP1 no CPT: -5%; IL-1B inflam inh: 37

How did CC1(C(=O)NC2CCCCCC2)CCN1C(=O)Cc1ccc(-c2ccccc2)cc1 (stereo not drawn) do in these assays?
HT1080NT lethal: inconclusive; HT1080 IDH1KD tx: inconclusive; TDP1 cell CPT: inconclusive; DT40 TDP1 no CPT: 15µM*; IL-1B inflam inh: -8

What do the screens show for `O=[N+]([O-])c1ccc(CNc2cccc(F)c2)s1`?
HT1080NT lethal: -24%; HT1080 IDH1KD tx: -4%; TDP1 cell CPT: 5%; DT40 TDP1 no CPT: -28%; IL-1B inflam inh: -52*
